Sampled rows, rich in hits. Any-hit rate of the full collection: about 12%.
Shiga inhibitor – A qHTS for Small Molecule Inhibitors of Shiga Toxin; Vero cells, Shiga toxin protein synthesis inhibition reporter; inhibition, % at 38.7 µM; 9.2% of 290,000 active; AID 2315, 2010; in the data active means inhibition mostly above about 28%, no sharp cut-off; inactive means mostly below about 43%
Cycloheximide cs – Cycloheximide Counterscreen for Small Molecule Inhibitors of Shiga Toxin; cell reporter, cycloheximide protein synthesis inhibition counterscreen; max response, %; 12% of 300,000 active; AID 2314, 2010; in the data active means max response mostly above about 13%, no sharp cut-off; inactive means mostly below about 14%; further: read at 38.3 µM for the half of the compounds with a filed dose
FMDV antiviral – High Throughput Screening for Foot and Mouth Disease Virus Antivirals. FMDV antiviral cell-based qHTS. Potency, µM (series often up to 57.9 µM), actives largely listed as inhibitors. 1.2% of 410,000 active. AID 1159524, 2015; calls by dose curve; tested in HEK293T cells; further: read-out not given here; nearly all actives have a fitted effect of over 45% in size
Sm TGR block – qHTS Assay for the Inhibitors of Schistosoma Mansoni Peroxiredoxins; Schistosoma mansoni thioredoxin glutathione reductase (TGR), Q962Y6; purified TGR, DTNB reduction, TNB absorbance 405 nm; Potency, µM (series often up to 114 µM), hits mostly inhibitors; 3% of 360,000 active; AID 485364, 2010; active means well fitted inhibition curve with a large enough effect; inconclusive means small, poorly fitted or top-dose-only effect; inactive means no such curve, though single readings can be large or run the other way; further: nearly all actives have a fitted effect of over 60% in size
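Kinetic colorimetric format: TGR-catalysed, NADPH-driven DTNB reduction monitored via TNB absorbance. Enzyme dispensed at 20 nM; compound exposure 15 min at room temperature before reaction start.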
Of the large screens only hits and unclear results are named; the others gave an inactive call.

COc1cc(-c2cc(=O)c3c(O)cc(O)cc3o2)ccc1O	Shiga inhibitor 39.3, Cycloheximide cs 37.0
COc1ccc(OCC(=O)OCc2cc(=O)n3cc(C)sc3n2)cc1	none (no result: Shiga inhibitor, Cycloheximide cs)
Cn1c(=O)c2c(ncn2CCN(CCO)Cc2ccccc2)n(C)c1=O	Sm TGR block 44.7µM
COc1ccc(NC(=O)c2ccccc2)c([N+](=O)[O-])c1	Shiga inhibitor 74, Cycloheximide cs 32
S=C(NCc1ccccn1)Nc1ccccc1Cl	none
Cc1cc(C)cc(NC(=O)Cn2c(SCc3cc(C)ccc3C)nc3ccncc32)c1	Shiga inhibitor 89, Cycloheximide cs 76 (no result: FMDV antiviral)
COCCn1c(C)cc(/C=C2/SC(=O)N(C(C)C(=O)OC)C2=O)c1C (stereo not drawn)	Shiga inhibitor 89, Cycloheximide cs 53
O=C(NNC(=O)[C@@H]1CCCC[C@@H]1C(=O)O)c1cccs1	Shiga inhibitor 57.6, Cycloheximide cs 28.8
CC(=O)Nc1cccc(OCc2ccc(S(=O)(=O)Cc3ccccc3)cc2)c1	Shiga inhibitor 64, Cycloheximide cs 40
O=C(Nc1ccc(Cl)c(Cl)c1)OCc1cnc(Cl)s1	Cycloheximide cs 20
CCOC(=O)N/N=C/c1cc(C)n(-c2ccccc2)c1C	Shiga inhibitor 71.2, Cycloheximide cs 35.0
COc1ccc(NC(=O)c2nc(S(C)(=O)=O)ncc2N(Cc2ccc(C)cc2)Cc2ccco2)cc1Cl	none (no result: Shiga inhibitor, Cycloheximide cs)
CC(=O)Nc1nc(C)cs1	none
O=C(O)c1csc(-c2cccs2)n1	none
CCOc1ccc(C(=O)/C=C/c2cn(CC(O)CN3CCc4ccccc43)c3ccccc23)cc1 (stereo not drawn)	none (no result: Shiga inhibitor, Cycloheximide cs)
Cc1ccc2nc(-c3c[nH]c4ccccc34)c(Nc3ccccc3)n2c1	none (no result: Shiga inhibitor, Cycloheximide cs)
COc1ccc(OC)c(-c2csc(NC(=O)c3ccc(OCC4CCCO4)cc3)n2)c1 (stereo not drawn)	Shiga inhibitor 40, Cycloheximide cs 39
CCOC(=O)c1ccc(OS(=O)(=O)c2ccccc2)c(OC)c1	Shiga inhibitor active, Cycloheximide cs 50
O=C(Nc1ccncc1)C1CC(=O)N(Cc2ccccc2)C1 (stereo not drawn)	none (no result: Shiga inhibitor, Cycloheximide cs, Sm TGR block)
O=C(NCC1(N2CCOCC2)CCCC1)c1cnn(-c2nccc(-c3ccco3)n2)c1C1CC1	none (no result: Shiga inhibitor, Cycloheximide cs, Sm TGR block)
O=C(/C=C/c1ccccc1)OCc1cncs1	Shiga inhibitor 88, Cycloheximide cs 33
O=C(Cn1cnc2c(cnn2-c2ccccc2)c1=O)OCc1ccccc1	Shiga inhibitor 76, Cycloheximide cs 30
Cc1ccc(/C=N/NC(=O)c2cc3c(ccc4ccccc43)o2)o1	none
CC1(C)Cc2c(ccc3ccccc23)/C(=C/C#N)N1	Sm TGR block 44.7µM (no result: FMDV antiviral)
Oc1oc(-c2ccco2)nc1C=Nc1ccccc1	Shiga inhibitor 98.6, Cycloheximide cs 19.4 (no result: FMDV antiviral)
COc1ccccc1NS(=O)(=O)c1cccc(NC(=O)Nc2ccccc2)c1	FMDV antiviral inconclusive
CCn1c(CNC(=O)c2ccc(OC)cc2)nnc1SCC(=O)Nc1ccc(F)cc1	none (no result: Shiga inhibitor, Cycloheximide cs)
CN(C)S(=O)(=O)c1cc(NC(=O)c2cc(=O)c3ccccc3o2)ccc1Cl	Shiga inhibitor 34, Cycloheximide cs 31
C=CCn1c(C)csc1=Nc1ccccc1C	Cycloheximide cs 30
Cn1c(=O)n(/N=C/c2ccccc2)c2ccccc21	Shiga inhibitor 45
CC1CCCN(C(=O)c2ccc(CSc3nc4ccncc4n3Cc3ccccc3)cc2)C1 (stereo not drawn)	none (no result: Shiga inhibitor, Cycloheximide cs)
CCc1ccc(N(C(C)=O)c2nc(CCl)cs2)cc1	Cycloheximide cs 29
Cc1nn(C)c2c1c(-c1ccccc1)cc(=O)n2Cc1ccccc1Cl	none (no result: Shiga inhibitor, Cycloheximide cs)
CN(C)c1ccnc(Oc2ccccc2)c1C#N	none
Cc1c(C(=O)Nc2cccnc2Cl)oc2ccccc12	Shiga inhibitor 81, Cycloheximide cs 26
COC(=O)c1sc(NC(=O)c2cc3c(s2)CCCC3)nc1C	Shiga inhibitor 26, Cycloheximide cs 34
COc1ccc(CNC(=O)C2CCN(c3nc4ccccc4[nH]3)CC2)cc1OC	none (no result: Shiga inhibitor, Cycloheximide cs)
Cc1ccc(SCC(=O)c2c(C)nc3ccccn23)cc1	Shiga inhibitor 61.6, Cycloheximide cs 30.6
O=C(Nc1ccccc1)C1CC(=O)N(Cc2ccccc2)C1 (stereo not drawn)	none
Cc1csc(NC(=O)NCC2CCCC(CNC(=O)Nc3nc(C)cs3)C2)n1 (stereo not drawn)	Shiga inhibitor 43, Cycloheximide cs 30
Cc1cccc(NC(=O)c2ccoc2C)n1	Shiga inhibitor 83.7, Cycloheximide cs 29.0
Cc1cc2c(s1)c1cnn(Cc3ccccc3Cl)c(=O)c1n2C	none (no result: FMDV antiviral, Sm TGR block)
